The panel holds about 83,000 compounds, 20% with a hit somewhere; the sample as a whole holds those more often.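 For each line, cells grew in 96-well plates with the test compound present at a single concentration for 48 hours.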 Calls of active or inactive are those of the source. How the source made its calls: active means growth percent below 10; inactive means the rest.
What was measured:
Experiment in all cases: NCI-60 one-dose screen, 48 h (100 = growth as untreated, 0 = no growth, -100 = all killed)
Conditions in all cases: 10 µM unless noted
[1] = test system: NCI-H226 lung
[2] = test system: NCI-H322M lung
[3] = test system: HOP-62 NSCLC
[4] = test system: NCI-H460 lung
[5] = test system: HOP-92 NSCLC
[6] = test system: NCI-H522 lung
[7] = test system: A549/ATCC NSCLC
[8] = test system: 786-0 renal
[9] = test system: COLO 205 colon
[10] = test system: DU-145 prostate
[11] = test system: K-562 leukemia
[12] = test system: MALME-3M melanoma
[13] = test system: MDA-MB-231 breast
[14] = test system: RXF 393 renal
[15] = test system: SF-268 CNS
[16] = test system: SF-295 CNS
[17] = test system: SF-539 CNS
[18] = test system: UACC-257 melanoma
[19] = test system: M14 melanoma
[20] = test system: HCT-15 colon

Measured: growth

CN1CCN(Cc2ccc(NC(=O)c3cncc(C#Cc4cnc5ccc(N6CCSCC6)nn45)c3)cc2C(F)(F)F)CC1
active: [1] -24.7% | [2] -23.9% | [3] -31.1% | [4] -46.6% | [5] -48.6% | [6] -75.4% | [7] -24.5% | [8] -77.7% | [9] -87.9% | [10] -83.2% | [11] -16.2% | [12] -62.6% | [13] -38.4% | [14] -87.3% | [15] -52.9% | [16] -36.2% | [17] -94.2% | [19] -81.6% | [20] -38.9%
inactive: [18] 31.1%

CN1CCc2c(sc3ncnc(N/N=C/c4ccc(Cl)c(Cl)c4)c23)C1
inactive: [1] 56.9% | [3] 69.7% | [5] 37.4% | [6] 89.9% | [7] 21.8% | [9] 36.1% | [10] 48.9% | [11] 27.4% | [12] 38.6% | [13] 13.7% | [14] 42.1% | [15] 61.1% | [16] 34.7% | [18] 92.4%
active: [2] -3.96% | [4] 0.478% | [8] -57.1% | [17] -61.6% | [19] -11.8% | [20] 3.04%

CC(C)(C)Nc1nc2c(OCCc3ccccc3)cccn2c1-c1ccccc1Cl
active: [1] -0.3% | [2] 8.57% | [3] -22.1% | [4] 0.335% | [5] -74.8% | [6] -13.4% | [8] 6.01% | [9] -76.6% | [11] 0.922% | [12] -32% | [13] -32.6% | [14] -43.6% | [16] -56.8% | [17] -74.7% | [18] 1.9% | [19] 0.193% | [20] -72.1%
inactive: [7] 11.6% | [10] 21.1% | [15] 22.9%

Clc1ccc2oc3c(OCCCn4ccnc4)c4ccccc4nc3c2c1
inactive: [1] 88.5% | [2] 73.2% | [3] 87.4% | [4] 32.6% | [5] 53% | [6] 44% | [7] 62% | [8] 46.5% | [9] 36% | [10] 64.1% | [11] 45.2% | [12] 97.9% | [13] 65.7% | [14] 57.9% | [15] 67.7% | [16] 54% | [17] 65.1% | [18] 96.4% | [19] 93.6% | [20] 40.4%

Nc1c(C(=O)Nc2ccc(C(F)(F)F)cc2)sc2nc(-c3cnccn3)cc(-c3cccs3)c12
inactive: [2] 81.8% | [3] 68.1% | [4] 69.7% | [6] 88.5% | [7] 77.9% | [9] 104% | [10] 90.1% | [11] 35.5% | [12] 89% | [13] 66.2% | [14] 25.5% | [15] 78.6% | [16] 78.7% | [18] 95.8% | [19] 49.4% | [20] 78.6%
active: [1] 6.24% | [5] -27.4% | [8] -90.3% | [17] -54.1%

C/C(=N/NC(N)=S)c1ccc(Nc2nc(SCC(C)C)nc(-c3ccc(F)cc3)c2C#N)cc1
inactive: [2] 31.4% | [6] 34.1% | [9] 16.8% | [10] 18.9% | [12] 24.9% | [13] 15% | [15] 25.3% | [18] 63.3% | [19] 28.3% | [20] 25.2%
active: [1] -16.9% | [3] -11.1% | [4] -62.2% | [5] -39.1% | [7] -2.25% | [8] 4.53% | [11] 4.78% | [14] -45.4% | [16] -69.8% | [17] -58.6%

COc1cccc(-c2nn(-c3ccccc3)cc2-c2ccnc(N3CCN(C(=O)c4ccccc4)CC3)c2)c1
inactive: [1] 109% | [2] 105% | [3] 113% | [4] 81.8% | [5] 71.2% | [6] 77.1% | [7] 71.7% | [8] 102% | [9] 97.7% | [10] 91.5% | [11] 31.4% | [12] 89.7% | [13] 64% | [14] 95.7% | [15] 94.2% | [16] 89.1% | [17] 87.1% | [18] 101% | [19] 81.2% | [20] 39.8%

Cc1c(Nc2nnc(SCC(=O)Nc3sc4c(c3C#N)CCCC4)s2)c(=O)n(-c2ccccc2)n1C
inactive: [1] 104% | [2] 98.9% | [3] 107% | [4] 100% | [5] 121% | [6] 97.5% | [7] 106% | [8] 108% | [9] 118% | [10] 105% | [11] 93.5% | [12] 119% | [13] 98.4% | [14] 118% | [15] 103% | [16] 107% | [17] 102% | [18] 116% | [19] 103% | [20] 103%

Nc1c(C(=O)Nc2ccc(Cl)cc2)sc2nc(-c3cnccn3)cc(-c3cccs3)c12
inactive: [1] 13.2% | [2] 70.2% | [3] 44.4% | [4] 63.1% | [5] 52.6% | [6] 93% | [7] 68.8% | [8] 71.2% | [9] 95.7% | [10] 70.3% | [11] 40.5% | [12] 91.2% | [13] 72.9% | [14] 61.5% | [15] 47.2% | [16] 59% | [17] 12.2% | [18] 81.5% | [19] 89.2% | [20] 62.5%

COc1ccc(NC2=CC(=O)C(C)=C(C)C2=O)cc1
inactive: [1] 97.2% | [2] 103% | [3] 99.7% | [4] 99.6% | [5] 172% | [6] 82.5% | [7] 97.3% | [8] 90.5% | [9] 107% | [10] 105% | [11] 66.6% | [12] 89.9% | [13] 83.8% | [14] 102% | [15] 101% | [16] 105% | [17] 105% | [18] 45.4% | [19] 95.6% | [20] 89%

C/C(=C(/c1ccc(Cl)cc1)c1ccc(OCCN)cc1)c1ccc(C)cc1
inactive: [1] 112% | [2] 103% | [3] 103% | [4] 100% | [5] 87.2% | [6] 99.4% | [7] 97.7% | [8] 102% | [9] 114% | [10] 106% | [11] 90.8% | [12] 101% | [13] 94.4% | [14] 112% | [15] 100% | [16] 98.7% | [17] 93.8% | [18] 104% | [19] 102% | [20] 101%

Cc1nc(-c2cc3ccccc3oc2=O)ccc1C(=O)/C=C/c1ccc(N2CCOCC2)cc1
inactive: [1] 88.3% | [2] 107% | [3] 90.8% | [4] 89.7% | [5] 80% | [6] 61.4% | [7] 91.6% | [8] 75.3% | [9] 91.6% | [10] 91.1% | [11] 38% | [12] 57.5% | [13] 54.3% | [14] 89.6% | [15] 75.3% | [16] 66% | [17] 45.2% | [18] 89% | [19] 45.6% | [20] 54.5%

O=C(CN1CCOCC1)NNc1ncnc2ccccc12
active: [6] -61% | [11] 0.401% | [12] -74.5% | [13] 2.91% | [14] -39.7%
inactive: [1] 107% | [2] 102% | [3] 115% | [4] 108% | [5] 51.5% | [7] 105% | [8] 58.9% | [9] 102% | [10] 102% | [15] 97.4% | [16] 95.9% | [17] 82.1% | [18] 86.3% | [19] 55.2% | [20] 70.8%

CNC(=O)c1cc(-c2ccc(NC(=O)Nc3ccc(N4CCN(C)CC4)c(C(F)(F)F)c3)cc2)nc2cccnc12
inactive: [1] 84.6% | [5] 79.5%
active: [2] -78.4% | [3] -78.3% | [4] -76.3% | [6] -71.9% | [7] -81.9% | [8] -97.1% | [9] -41% | [10] -81.7% | [11] -56.9% | [12] -85.5% | [13] -78.4% | [14] -78.3% | [15] -71.3% | [16] -94.5% | [17] -89.2% | [18] -94.3% | [19] -94.2% | [20] -79.5%

CC(C)NC(=O)c1cc(-c2ccc(NC(=O)Nc3ccc(N4CCOCC4)c(C(F)(F)F)c3)cc2)nc2cccnc12
inactive: [1] 80% | [2] 91.2% | [3] 43.9% | [4] 55.2% | [5] 72.3% | [6] 87% | [7] 62.4% | [8] 17% | [9] 99.7% | [10] 78.9% | [11] 24.6% | [12] 68.3% | [13] 48.7% | [15] 77.5% | [17] 20.9% | [18] 94.4% | [19] 73.2% | [20] 68.1%
active: [14] -9.17% | [16] 1.17%

COc1cccc(N2CCN(c3ncnc4c3[nH]c3ccc(F)cc34)C[C@@H]2C)c1
inactive: [20] 18.6%
active: [1] -60.5% | [2] -39.9% | [3] -54.2% | [4] -17.2% | [5] -27.1% | [6] -91.8% | [7] 2.18% | [8] -58.5% | [9] -88.5% | [10] -67.3% | [11] -36% | [12] -26.4% | [13] -4.16% | [14] -27.1% | [15] -1.64% | [16] -14.9% | [17] -32.2% | [18] -27.6% | [19] -84.7%

Source: PubChem BioAssay (NCI)
